The supplement of paper PMC4723716

System: Plasmodium falciparum NF54 gametocytes
Experiment: viability index relative to DMSO control (fraction); higher = less gametocyte killing
Conditions: 12.5 µM, incubation time: 72 h
Procedure, shortened: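 P. falciparum NF54 gametocytes of each stage (I–V), in serum-containing medium (0.50% gametocytemia, 1.25% hematocrit, 40 µl), were incubated with compound at 12.5 µM in 384-well plates for 72 hr at 37°C under low oxygen. Wells received 5 µl of 5 µM MitoTracker Red CMXRos for 20 min. Then 5 µl was moved into 40 µl of 500 nM dye in serum-free medium and imaged after 30 min (three fields). The viability index was the gametocyte particle count divided by the plate mean of DMSO wells.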

[1] = gametocyte stage: Stage I viability index
[2] = gametocyte stage: Stage II viability index
[3] = gametocyte stage: Stage III viability index
[4] = gametocyte stage: Stage IV viability index
[5] = gametocyte stage: Stage V viability index

SMILES	viability index [1]	viability index [2]	viability index [3]	viability index [4]	viability index [5]
Cc1cc(Nc2cccc(F)c2)nc(NCc2ccccc2)n1	0.0365	0.436	0.825	1.01	0.429
CC(=O)c1ccc(NC(=O)CSc2nc(-c3ccccc3Cl)ns2)cc1	0.102	0.308	0.308	0.62	0.584
CCOC(=O)c1cnc2ccc(OC)cc2c1NCc1ccccc1	0.309	0.535	0.991	0.835	0.87
Cc1ccc(N2C(=O)C3C(C2=O)C2(c4ccccc4)C(=O)C3(c3ccccc3)C(c3ccccc3)=C2c2ccccc2)cc1 (stereo not given)	0.733	0.916	1.14	1.03	1.01
Cc1[nH]c(-c2ccc(F)cc2)cc1C(=O)NC1CCN(Cc2ccccc2)CC1	0.131	0.502	0.744	0.881	1.09
COc1cccc(-c2nn(C)c3sc(C(=O)NCCN4CCN(c5ccccc5F)CC4)cc23)c1	0.0431	0.436	0.777	0.836	0.835
CCOc1ccccc1NC(=O)CN1CCN(C(=O)c2ccco2)CC1	1.06	1	1.07	0.959	1.1
COc1ccc(CNC2CCN(c3ccc(NC(=O)c4cccc(Cl)c4)cc3)CC2)cc1OC	0.0586	0.532	0.652	0.79	0.758
Nc1ccn(C2O[C@H](CO)[C@@H](O)[C@H]2O)c(=O)n1 (stereo not given in full)	0.976	1.14	0.955	1.07	1.1
Cc1cc(Nc2ccc(Cl)cc2)n2nc(C(F)(F)F)nc2n1	0.957	0.975	1.03	0.97	1
Cc1cc(Nc2ccc3ccccc3c2)n2ncnc2n1	0.567	0.521	0.755	0.79	0.626
O=C(NC1CCN(Cc2ccccc2)CC1)c1cc2nc(-c3ccc(Cl)s3)cc(C(F)(F)F)n2n1	0.0778	0.366	0.843	0.883	1.01
OC(CNC1CCCCC1)Cn1c2ccccc2c2ccccc21 (stereo not given)	0.0354	0.0493	0.178	0.277	0.198
COc1cc(C(=O)Nc2nc3c(cc4c5c(cccc53)CC4)s2)cc(OC)c1OC	0.18	0.5	1.04	0.775	0.818
O=C(Nc1ccsc1C(=O)NC1CCCCC1)c1ccc(F)cc1	0.93	0.729	0.965	0.933	0.945
CCOc1cc2c(cc1OCC)C(c1cc(C)c(O)c(C)c1)NCC2 (stereo not given)	0.0111	0.123	0.642	0.851	0.78
N=c1c2ccccc2nnn1-c1cccc(C(F)(F)F)c1	0.988	0.714	1.02	0.785	0.87
CCOc1cc2c(cc1OCC)C(c1cc(OC)c(O)cc1Cl)NCC2 (stereo not given)	0.0243	0.0957	0.513	0.723	0.626
CC1CCN(Cc2ccc(NC(=O)c3cc4ccc5cccnc5c4[nH]3)cc2)CC1	0.265	0.505	0.902	0.954	0.769
CC(C)=CCN1CCC(C(=O)Nc2ccc(-c3nc4ccccc4[nH]3)cc2)CC1	0.0674	0.525	0.921	0.912	0.967
COc1ccc(CNC(=O)c2cc3c(=O)n4ccccc4nc3n(CCc3ccccc3)c2=N)cc1	0.254	0.499	0.826	0.946	1.01
COc1ccc(Nc2nc(NCc3ccccc3)c3ccccc3n2)cc1	0.0331	0.107	0.562	0.593	0.286
O=C(NC1CCN(Cc2ccccc2)CC1)c1cc(-c2cccnc2)nc2ccc(Cl)cc12	0.53	0.609	0.989	1.18	0.725
CCCCc1c(CCC)c(=N)c2ccccc2n1C	1.05	0.911	1	0.918	0.701
O=C(Nc1ccc(-c2nc3ccccc3[nH]2)cc1)c1ccc(Cl)c(Cl)c1	0.129	0.564	0.894	0.978	0.727
O=C(NCc1ccco1)C1CCN(S(=O)(=O)c2ccc(Cl)cc2)CC1	0.568	0.802	1.03	0.942	1.23
CCOC(=O)c1ccc2nc(-c3ccccc3)cc(O)c2c1	0.606	0.719	0.761	0.757	1.12
COc1cccc(C2(C)Nc3ccccc3-c3nc4ccccc4n32)c1 (stereo not given)	0.113	0.0986	0.198	0.465	0.154
CCOC(=O)C1=C(C)N=c2sc(=Cc3cc(Cl)ccc3O)c(=O)n2C1c1ccc(OC)cc1 (stereo not given)	0.0559	0.0966	0.137	0.171	0.416
Cc1ccc(C)c(Cn2c(N3CCC(C(=O)NCc4cccs4)CC3)nc3ccccc32)c1	0.741	0.378	0.438	0.342	0.221
